Records with an inconclusive call do not appear. Calls of active or inactive are those of the source. Unless noted, calls follow the shape of the dose curve; as a rule, active = well fitted curve in the direction sought with a large enough effect in the repeat runs; inconclusive = weak or mixed curves; inactive = no such curve, though single readings can be large; an effect the other way counts as inactive or inconclusive.
Legend:
[1] = biological target: Cytochrome P450 2D6 (Homo sapiens) (UniProt P10635); test: Cytochrome P450 family 2 subfamily D member 6 (CYP2D6) small molecule antagonists: luciferase biochemical (cell-free) qHTS assay (AID 1645840); details: P450-Glo CYP2D6 enzyme, luciferin luminescence, 1 h; series mostly up to 57.4 µM; also: nearly all actives have a fitted effect of over 55% in size
Sequence of Cytochrome P450 2D6 (Homo sapiens) (P10635 whole entry, looked up): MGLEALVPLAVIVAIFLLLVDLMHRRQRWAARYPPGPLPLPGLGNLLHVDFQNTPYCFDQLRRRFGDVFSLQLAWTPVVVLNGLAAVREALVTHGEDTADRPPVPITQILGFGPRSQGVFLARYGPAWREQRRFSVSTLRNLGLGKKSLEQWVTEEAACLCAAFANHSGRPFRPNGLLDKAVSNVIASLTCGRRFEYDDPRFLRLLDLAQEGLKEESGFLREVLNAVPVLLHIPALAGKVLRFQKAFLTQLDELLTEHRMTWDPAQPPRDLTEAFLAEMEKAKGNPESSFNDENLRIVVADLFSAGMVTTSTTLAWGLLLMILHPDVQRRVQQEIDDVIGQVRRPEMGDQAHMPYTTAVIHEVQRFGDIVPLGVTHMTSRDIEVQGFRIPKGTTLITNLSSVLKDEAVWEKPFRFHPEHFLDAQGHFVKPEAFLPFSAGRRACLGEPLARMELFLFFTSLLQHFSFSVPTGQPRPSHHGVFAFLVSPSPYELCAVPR
Summary of the method: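 P450-Glo luminescent screen: recombinant CYP2D6 enzyme–proluciferin substrate mix preincubated with compound 10 min at room temperature, then NADPH regeneration added for 1 h at room temperature. Detection reagent added for 20 min; luciferin light read as relative luminescence units.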

[2] = biological target: Cytochrome P450 2C9 (Homo sapiens) (UniProt P11712); test: Cytochrome P450 family 2 subfamily C member 9 (CYP2C9) small molecule antagonists: luciferase biochemical (cell-free) qHTS assay (AID 1645842); details: P450-Glo CYP2C9 enzyme assay, luciferin luminescence; series mostly up to 57.4 µM; also: nearly all actives have a fitted effect of over 55% in size
Sequence of Cytochrome P450 2C9 (Homo sapiens) (P11712 whole entry, looked up): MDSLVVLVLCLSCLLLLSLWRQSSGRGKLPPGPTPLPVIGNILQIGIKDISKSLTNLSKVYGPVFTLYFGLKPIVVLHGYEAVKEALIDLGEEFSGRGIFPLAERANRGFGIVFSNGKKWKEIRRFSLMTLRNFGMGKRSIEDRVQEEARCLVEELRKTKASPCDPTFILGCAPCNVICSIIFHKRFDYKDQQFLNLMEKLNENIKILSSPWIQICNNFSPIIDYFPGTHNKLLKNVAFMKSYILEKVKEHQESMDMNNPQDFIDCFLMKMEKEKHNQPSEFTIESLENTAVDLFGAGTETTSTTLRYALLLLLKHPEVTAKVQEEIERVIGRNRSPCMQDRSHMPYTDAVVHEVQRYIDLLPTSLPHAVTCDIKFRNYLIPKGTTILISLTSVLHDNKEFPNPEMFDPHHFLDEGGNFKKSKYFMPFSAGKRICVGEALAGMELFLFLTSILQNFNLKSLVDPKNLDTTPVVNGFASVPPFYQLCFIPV
Summary of the method: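 Luminescence, after 20 min with luciferin detection reagent, reflected CYP2C9 turnover during a 1 h NADPH-driven reaction at 37C. Enzyme-substrate mix contained 0.4% bovine serum albumin and was preincubated with compound 10 min at room temperature.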

[3] = biological target: N-terminal Xaa-Pro-Lys N-methyltransferase 1 (Homo sapiens) (UniProt Q9BV86); test: Confirmatory qHTS for Inhibitors of N-terminal methyltransferase 1 (NTMT1): MTaseGlo Assay (AID 1645874; active = well fitted curve in the direction sought with a large enough effect; an effect the other way counts as inactive or inconclusive; also: nearly all actives have a fitted effect of over 65% in size); details: NTMT1 enzyme, MTase-Glo SAH luminescence; series mostly up to 100 µM
Sequence of N-terminal Xaa-Pro-Lys N-methyltransferase 1 (Homo sapiens) (Q9BV86 whole entry, looked up): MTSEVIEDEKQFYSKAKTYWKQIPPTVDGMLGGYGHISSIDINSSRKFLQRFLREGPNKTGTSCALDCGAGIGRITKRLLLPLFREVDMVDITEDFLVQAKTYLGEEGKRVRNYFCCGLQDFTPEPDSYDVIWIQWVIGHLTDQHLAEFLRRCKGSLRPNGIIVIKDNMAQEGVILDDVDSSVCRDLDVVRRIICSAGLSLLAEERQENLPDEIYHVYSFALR
Summary of the method: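 Compounds are incubated with 125 nM NTMT1 and 100 uM SAM for 15 min before the SPKRIA peptide (1 uM) starts a 30 min room-temperature methylation. SAH is measured by coupled luciferase luminescence and curves fitted to a Hill equation.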

[4] = Primary qHTS for inhibitors of nuclear receptor binding SET domain protein 2 (NSD2) in an isogenic RCH-ACV NSD2 p.E1099K mutant (9B) (AID 1645876; active = well fitted curve in the direction sought with a large enough effect; an effect the other way counts as inactive or inconclusive; also: nearly all actives have a fitted effect of over 70% in size); details: RCH-ACV NSD2 E1099K (9B) viability, CellTiter-Glo, 72 h; series mostly up to 44.9 µM
[5] = Primary qHTS for inhibitors of nuclear receptor binding SET domain protein 2 (NSD2) in an RCH-ACV wild type WT cells (2C) (AID 1645877; active = well fitted curve in the direction sought with a large enough effect; an effect the other way counts as inactive or inconclusive; also: nearly all actives have a fitted effect of over 70% in size); details: RCH-ACV (leukaemia line) NSD2 WT (2C) viability, CellTiter-Glo, 72 h; series mostly up to 44.9 µM
Potency is read from the fitted curve at half-maximal effect.

CNCc1cc(-c2ccccc2F)n(S(=O)(=O)c2cccnc2)c1
Potency [1]: 19 µM (active) | Potency [2]: inactive

O=c1[nH]c2ccc(C#CCN3CCC(Cc4ccccc4)CC3)cc2[nH]1
Potency [1]: 0.338 µM (active) | Potency [2]: 7.56 µM (active)

Cc1c(Cl)cccc1S(=O)(=O)Nc1nc(NCCc2ccccc2)nc2c1CN(Cc1ccccc1)CC2
Potency [1]: 4.77 µM (active) | Potency [2]: 6.01 µM (active)

C=C1CCN([C@H](C)[C@](O)(Cn2cncn2)c2ccc(F)cc2F)CC1
Potency [1]: 23.9 µM (active) | Potency [2]: 0.477 µM (active)

N#Cc1ccc(COc2ccc(-c3cccc4nc(NC(=O)C5CC5)nn34)cc2)cn1
Potency [1]: inactive | Potency [2]: 10.7 µM (active)

CCOc1cccc(NC(=O)c2ccc(N3CCCC3)c(C(F)(F)F)c2)c1
Potency [1]: inactive | Potency [2]: inactive

COc1ccc(-c2cc3onc(-c4ccncc4)c3c(=O)n2C)cc1
Potency [1]: 9.52 µM (active) | Potency [2]: 0.952 µM (active)

CCc1cnc(N2CCC(c3nc(COc4ccc(-n5cnnn5)cc4)cs3)CC2)nc1
Potency [1]: inactive | Potency [2]: inactive

Cc1cnn(-c2ccccc2)c1NC(=O)COCc1ccccc1
Potency [1]: inactive | Potency [2]: 10.7 µM (active)

CC#C[C@@H](CC(=O)O)c1ccc(OCc2ccc(CN3CCC4(C=Cc5ccccc54)CC3)s2)cc1
Potency [1]: 15.1 µM (active) | Potency [2]: 23.9 µM (active)

COc1ccc(CN2CCN(C(=O)CCNC(=O)c3ccc(C(C)(C)C)cc3)CC2)cc1
Potency [1]: 15.1 µM (active) | Potency [2]: 8.49 µM (active)

C=CCCN1CCC2(CC1)CN(C(=O)c1c(F)cccc1F)c1ccc(Cl)cc12
Potency [1]: 0.019 µM (active) | Potency [2]: 13.5 µM (active)

O=C(C1CCCCC1)N(CCN1CCN(c2ccccc2O)CC1)c1ccccn1
Potency [1]: 10.7 µM (active) | Potency [2]: 12 µM (active)

O=P(O)(O)OC(CO)CO
Potency [1]: inactive | Potency [2]: inactive

O=C(NCCN1CCN(c2cccc3ccc(O)cc23)CC1)c1ccc(F)cc1
Potency [1]: 0.0425 µM (active) | Potency [2]: 0.601 µM (active)

CC1(S(=O)(=O)O)CC(=O)c2ccccc2C1=O (stereo not given)
Potency [1]: 8.49 µM (active) | Potency [2]: 16.9 µM (active)

CCC(C)c1ccc(NC(=O)Cn2cnc3c2c(=O)n(C)c(=O)n3C)cc1 (stereo not given)
Potency [1]: inactive | Potency [2]: 12 µM (active)

O=C(Nc1ccccc1)N1CCC(Cc2cnc3ccccc3c2)CC1
Potency [1]: 26.8 µM (active) | Potency [2]: 12 µM (active)

O=C(N[C@H](Cc1cscn1)C(=O)N[C@@H](CC1CCCCC1)[C@@H](O)[C@@H](O)C1CC1)c1nc2ccccc2[nH]1
Potency [1]: 19 µM (active) | Potency [2]: 1.34 µM (active)

CN[C@@H]1CCc2[nH]c3ccc(C(N)=O)cc3c2C1
Potency [1]: inactive | Potency [2]: inactive

O=C(N[C@@H]1CCCc2c1cnn2-c1ccc(F)cc1F)c1ccccn1
Potency [1]: inactive | Potency [2]: 21.3 µM (active)

CC(=O)Nc1cccc(Nc2ncnc(N3CCC(OCc4ccc(OC(F)(F)F)cc4)CC3)n2)c1C
Potency [1]: inactive | Potency [2]: 13.5 µM (active)

Cc1[nH]c(/C=C2\C(=O)Nc3cc(-c4ccccc4)ccc32)c(C)c1CCC(=O)O
Potency [1]: inactive | Potency [2]: 12 µM (active) | Potency [3]: 49.4 µM (active) | Potency [4]: 23 µM (active) | Potency [5]: 23 µM (active)

COc1cc(C(=O)NC(=S)Nc2cccc(NC(=O)c3ccccc3)c2)cc(OC)c1OC
Potency [1]: inactive | Potency [2]: 3.79 µM (active)

COc1ccc2c(c1)C(C(=O)N(Cc1ccc(N(C)C)cc1)c1ccc(C(C)C)cc1)CCC2 (stereo not given)
Potency [1]: inactive | Potency [2]: 5.35 µM (active)

Cc1ccnn1-c1ccc(C(=O)N2CCN(S(=O)(=O)c3ccc(Cl)c(C(F)(F)F)c3)CC2)cc1
Potency [1]: inactive | Potency [2]: 6.74 µM (active)

From PubChem BioAssay (NCATS)
